# Laboratory results: ChEMBL document CHEMBL3988442, “University of Dundee, Small-Polar-MMV Screening Library” (2021)
# Target: T1, Aspartate--tRNA(Asp/Asn) ligase (Mycobacterium tuberculosis (strain ATCC 25618 / H37Rv)) (UniProt P9WFW3)
# T1 sequence (whole entry): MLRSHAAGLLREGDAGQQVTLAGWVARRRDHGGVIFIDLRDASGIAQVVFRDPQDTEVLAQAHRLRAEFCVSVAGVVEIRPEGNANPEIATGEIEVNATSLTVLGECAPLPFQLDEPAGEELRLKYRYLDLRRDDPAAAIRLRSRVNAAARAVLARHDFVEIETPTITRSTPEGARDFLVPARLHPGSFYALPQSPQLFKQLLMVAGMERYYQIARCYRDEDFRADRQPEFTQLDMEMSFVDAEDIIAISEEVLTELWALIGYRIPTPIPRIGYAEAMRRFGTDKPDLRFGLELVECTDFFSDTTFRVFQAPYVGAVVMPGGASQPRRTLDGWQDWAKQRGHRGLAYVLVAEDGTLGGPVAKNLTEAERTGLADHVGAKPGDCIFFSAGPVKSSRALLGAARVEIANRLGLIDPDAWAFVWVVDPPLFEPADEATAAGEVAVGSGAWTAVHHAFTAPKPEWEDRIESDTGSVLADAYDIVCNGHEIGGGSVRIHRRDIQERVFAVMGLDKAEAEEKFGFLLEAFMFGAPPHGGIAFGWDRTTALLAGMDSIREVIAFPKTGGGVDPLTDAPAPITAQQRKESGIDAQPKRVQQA
# Assay: Assay for Asp RNA synthetase-1 from Mycobacterium tuberculosis
# Assay type: functional
# Parameters: scale not given: in the data most compounds retested in dose-response had high values
# Conditions: 30 µM
row,Compound,Percent Effect
1,Cc1nc(COC[C@@H]2CC[C@H]3[C@H](CCN3S(C)(=O)=O)O2)cs1,6.16%
2,Cc1cccc(CN(C)Cc2nc3c(cnn3C)c(=O)[nH]2)c1,3.62%
3,Cn1ccc(CN2CCC(CO)CC2)cc1=O,-0.422%
4,CN(CCc1ccccc1)Cc1cc(C(=O)N2CCCC2(C)C)no1,0.433%
5,Cc1noc(C)c1CCC(=O)NC(C)c1nnc2n1CCC2 (stereo not given),-0.635%
6,CN(Cc1cncnc1)Cc1cn2c(n1)CN(C1CCOC1)CC2 (stereo not given),7.69%
7,Cc1cnn(CC2CN(Cc3nnc(-c4occc4C)o3)CCO2)c1 (stereo not given),2.04%
8,CCc1nc(N)sc1C(=O)N1CCCC(CCc2ccccc2C)C1 (stereo not given),6.53%
9,Cc1ncnc2c1CCN(Cc1cccs1)CC2,9.2%
10,Cc1cnn(CCC(=O)N2CCCN(c3cccnn3)CC2)c1,-0.568%
11,CCCN1CCC(NC(=O)c2ccc(F)cc2I)CC1,-6.77%
12,CC(C)NC(=O)c1nnn(-c2cccc(C(F)(F)F)c2)c1C1CC1,-2.65%
13,Cn1cc(C(=O)N2CCCC(Cc3nccs3)C2)cn1 (stereo not given),2.4%
14,CC(=O)NCc1ccc(C(=O)N2CCCC2c2cnn(C)c2)o1 (stereo not given),1.21%
15,Cc1nc(C)n(C2CCCN(C(=O)c3ccc(NC4CC4)nc3)C2)n1 (stereo not given),-1.66%
16,C[C@H](O)CNC(=O)c1cnc(-c2ccccc2)nc1O,2.44%
17,Cc1ccc(C(=O)N2CCC3(CC2)NC(=O)CC3c2ccccc2)cn1 (stereo not given),3.23%
18,CC(C)c1noc(C(C)N2CCN(CCO)CC2)n1 (stereo not given),13%
19,O=C(Cc1ccc2c(c1)CCCC2)NCCc1ccccn1,2.5%
20,O=S(=O)(NCC1(O)CCOc2ccccc21)c1cccs1 (stereo not given),-0.546%
